ALOX12 inh – blocks human arachidonate 12S-lipoxygenase; P18054; purified 12hLO, xylenol orange hydroperoxide absorbance; Potency, µM (series often up to 108 µM), for inactives: top-dose activity change, negative = inhibition, actives largely listed as inhibitors; actives 1.1% (n = 580,000); AID 1671190; active means well fitted curve in the direction sought with a large enough effect; inconclusive means small, poorly fitted or top-dose-only effect, or another doubt; inactive means no such curve, though single readings can be large; an effect the other way counts as inactive or inconclusive; further: on the % scale 0 is the no-effect control and ±100 the full control effect
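Hydroperoxide product was detected by ferrous iron/xylenol orange as the 573 to 405 nm absorbance ratio. Arachidonic acid at 40 uM (final) was turned over for 30 min at room temperature by 150 nM human 12hLO, pH 7.0 Hepes buffer, after 15 min compound preincubation.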
PTAP TSG101 blk – blocks PTAP/TSG101 interaction to inhibit HIV-1 budding; Q99816; 340,000 tested, under 10 active; Fluorescence polarization, FITC-PTAP peptide / Tsg101 binding; Potency, µM (titrated, usually from 115 µM), inactives show at the highest dose activity change, negative = inhibition, actives largely listed as inhibitors; active means well fitted inhibition curve with a large enough effect in the main read-out, with a control signal flat, not every such curve was filed as active; inconclusive means small, poorly fitted or top-dose-only effect, or effect the other way, or a change in a side signal; inactive means no such curve, though single readings can be large or run the other way; further: % of control where 0% means no effect
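Steps: Tsg101 binding domain dispensed (10 uM final), compounds pinned in DMSO, FITC-labeled PTAP-motif peptide added (50 nM final); after 20 min binding at room temperature, polarization measured.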
Rango dissoc inh – inhibitors of RanGTP-induced Rango-importin beta complex dissociation; O95149+P62826; Biochemical FRET Rango-importin beta, RanGTP-induced dissociation; Potency, µM (doses to about 46.1 µM), inactives show top-dose activity change, negative = inhibition; actives 0.071% (n = 340,000); further: % of control where 0% means no effect; nearly all actives have a fitted effect of over 45% in size
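Rango/importin beta premix (0.1/0.25 uM final), PBS + 1 mM DTT + 0.02% Tween-20 + 0.1% BSA; cpd 5 min RT; FRET pre-read; + RanGTP-RCC1 (0.6 uM Ran, 2 mM GTP, 0.2 uM RCC1); 45 min RT; FRET post-read, ex 430, em 486/530 nm.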
ClpP mod – qHTS Assay for Activators of ClpP; purified B. subtilis ClpP, FRET peptide cleavage, 20 min; Potency, µM (series often up to 57.5 µM), for inactives: at the top dose activity change, negative = active; actives 1.9% (n = 340,000); AID 651965, 2013; active means well fitted falling curve with a large enough effect; inconclusive means small, poorly fitted or top-dose-only effect; inactive means no such curve, though single readings can be large or run the other way; further: the source files actives as falling curves though it sought activators and does not explain the sign; nearly all actives have a fitted effect of over 65% in size
Target sequence (P80244 whole entry, looked up): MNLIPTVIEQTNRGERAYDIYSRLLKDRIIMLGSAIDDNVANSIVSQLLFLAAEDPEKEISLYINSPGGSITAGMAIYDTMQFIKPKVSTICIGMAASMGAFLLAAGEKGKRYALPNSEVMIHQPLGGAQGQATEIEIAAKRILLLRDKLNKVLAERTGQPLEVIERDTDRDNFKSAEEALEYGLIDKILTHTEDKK
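ClpP 10 microg/mL final, pH 8 Tris/KCl buffer with BSA, glycerol, Tween-20; compound pinned in; FRET-FV substrate; RT 20 min; Ex320/Em430; ΔFRET vs ADEP 5.8 microM, DMSO, no enzyme.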
TDP1 inh – TDP1 (human) enzyme inhibition | Q9NUW8 | recombinant TDP1, AlphaScreen DNA substrate cleavage | Potency, µM (top dose mostly 130 µM), for the others: at the top dose activity change, negative = inhibition, usual class: inhibitors | actives 0.28% (n = 350,000); active means well fitted curve in the direction sought with a large enough effect; inconclusive means small, poorly fitted or top-dose-only effect, or another doubt; inactive means no such curve, though single readings can be large; an effect the other way counts as inactive or inconclusive; further: on the % scale 0 is the no-effect control and ±100 the full control effect; nearly all actives have a fitted effect of over 40% in size
Target sequence (Q9NUW8 whole entry, looked up): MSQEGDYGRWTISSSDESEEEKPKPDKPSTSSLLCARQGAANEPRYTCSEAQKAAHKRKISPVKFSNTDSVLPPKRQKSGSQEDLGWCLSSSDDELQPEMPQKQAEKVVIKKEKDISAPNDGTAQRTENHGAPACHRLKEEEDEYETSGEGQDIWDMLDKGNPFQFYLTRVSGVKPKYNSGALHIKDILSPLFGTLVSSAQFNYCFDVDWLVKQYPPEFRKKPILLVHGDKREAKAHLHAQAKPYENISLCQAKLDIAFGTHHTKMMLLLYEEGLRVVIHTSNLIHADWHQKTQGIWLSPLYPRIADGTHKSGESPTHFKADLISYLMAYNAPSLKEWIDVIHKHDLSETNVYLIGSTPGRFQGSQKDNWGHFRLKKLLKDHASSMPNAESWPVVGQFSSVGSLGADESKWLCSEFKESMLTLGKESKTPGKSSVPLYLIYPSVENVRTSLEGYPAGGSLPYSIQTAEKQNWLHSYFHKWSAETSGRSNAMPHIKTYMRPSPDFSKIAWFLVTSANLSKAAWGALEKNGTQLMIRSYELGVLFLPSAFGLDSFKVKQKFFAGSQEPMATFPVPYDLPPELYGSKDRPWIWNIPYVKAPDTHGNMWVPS
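Tdp1 1 nM final; 15 min RT w/ cpd; substrate 15 nM, 5 min; beads 10 ug/ml, 10 min; AlphaScreen read. Neg ctrl: no enzyme.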
Rango-impB inh – prevents formation of the Rango-importin beta complex. Q14974. Rango CFP/YFP FRET sensor + importin beta, 45 min. Potency, µM (doses to about 92.2 µM), without a hit: top-dose inhibition of complex formation. actives 0.031% (n = 340,000). AID 540263;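 further: 0% = DMSO wells and 100% = buffer wells lacking importin beta; nearly all actives have a fitted effect of over 15% in size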
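FRET biosensor (snurportin 1 IBB flanked by EYFP and cerulean), 50 nM, with compound 5 min, then 0.125 microM importin beta in PBS, 1 mM DTT, 0.02% Tween-20, 0.1% BSA. CFP/YFP ratio read after 45 min at room temperature; pre-read flags interference.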
* = called active by the depositor; i = inactive; ? = inconclusive; . = not tested or not shown; [ ] = another dose, or the depositor's remark. Sampled rows, rich in hits. Any-hit rate of the full collection: about 2.4%. Unless noted, the call rests on the fitted dose curve. Potency means the concentration at half of the fitted maximal effect.

SMILES | ALOX12 inh | PTAP TSG101 blk | Rango dissoc inh | ClpP mod | TDP1 inh | Rango-impB inh
CCc1ccc(-n2cc(-c3ccc([N+](=O)[O-])cc3)[nH]c2=S)cc1 | -20% | -3% | 16% | -2% | 5% | 5%
Cc1sc(N2CCOCC2)nc1-c1ccc(NS(C)(=O)=O)cc1 | 35µM* | . | . | . | . | .
O=C(Nc1ccccc1C(=O)O)c1cccc(S(=O)(=O)Nc2ccc(Br)cc2)c1 | 16µM* | -3% | -7% | -2% | 6% | 0%
c1cnc(N2CCCCC2)c(CNCC2CNc3ccnn3C2)c1 (stereo unspecified) | 21% | . | . | . | . | .
S=c1[nH]cc(Oc2ccc(Cl)cc2Cl)c(=S)[nH]1 | ? | -13% | -9% | . | . | 5%
N#CC1=C2SCN(Cc3ccco3)CN2C(=O)CC1c1c(F)cccc1Cl (stereo unspecified) | ? | 0% | -30% | 0% | 5% | ?
CCCCC(=O)Nc1nnc(/C=C/c2ccc(OC)cc2)s1 | . | -7% | 6% | 5% | . | 0%
COc1ccccc1-c1cc(-c2ccc(N3CCOCC3)cc2)c2onc(C)c2n1 | 42%[176 µM] | . | . | . | . | .
Cn1c(=O)c2c(nc(Sc3ccccc3)n2Cc2ccc(Cl)cc2)n(C)c1=O | 12% | . | . | . | . | .
CCNC(=O)[C@H]1CCC[C@H]1NC(=O)c1ccc(OC)cc1 | 53% | . | . | . | . | .
CC(=O)c1ccc(N2CCN(C(=O)c3cc(-c4ccc5c(c4)OCO5)nc4ccccc34)CC2)cc1 | 0% | 0% | 23% | 32µM* | 5% | ?
CCn1c(COc2ccc(Cl)cc2)n[nH]c1=S | 16µM* | . | . | . | . | .
Fc1ccc(NC(=S)Nc2ccc(Br)cc2)cc1 | ? | 0% | -9% | 28µM* | -4% | 0%
N#C/C(=C(/O)CCl)c1nc2ccccc2[nH]1 | 2% | -4% | 13µM* | 1% | 10% | ?
O=C(c1ccccc1F)N1CCN(c2cn[nH]c(=O)c2Cl)CC1 | -9% | . | . | . | . | .
Cc1cc2n(n1)C(c1ccc(N(C)C)cc1)Nc1ccccc1-2 (stereo unspecified) | 201% | 2% | 0% | -27% | -8% | 0%
COCCNC(=O)CSc1nc(-c2ccc(C)cc2)[nH]c1-c1ccc(OC)cc1 | -14% | . | . | ? | 12% | .
COCCOCCNC(=O)c1ccc2c(c1)NC(=O)CS2 | -7% | . | . | . | . | .
CCC(C)c1ccc(O)c(NC(=S)NC(=O)c2cccs2)c1 (stereo unspecified) | 22µM* | . | . | 1% | . | .
O=C(O)CCCCCn1c(SCC(=O)c2ccc(O)c(O)c2)nc2ccsc2c1=O | ? | -6% | 11% | 7.9µM* | . | -3%
O=[N+]([O-])c1ccc(Cl)cc1N1CCCCC1 | -13% | -1% | 13% | -2% | 6% | 6%
Cc1c(N/N=C(\C#N)C(=O)c2ccc(Cl)cc2)c(=O)n(-c2ccccc2)n1C | 8.9µM* | -1% | -19% | -3% | -3% | 0%
Cc1ccccc1C(=O)NC(=S)NCCC1=CCCCC1 | 22µM* | 2% | 2% | . | -3% | -1%
Cc1ccc(NC(=S)NC2CCSc3ccccc32)cc1C (stereo unspecified) | 45µM* | -6% | 2% | -3% | 6% | 1%
COCCNc1ncnc2c1CN(c1ccc(Cl)cc1)C(=O)CN2C | 50% | . | . | . | . | .
SMILES | ALOX12 inh | PTAP TSG101 blk | Rango dissoc inh | ClpP mod | TDP1 inh | Rango-impB inh
COc1ccc(C(=O)Oc2ccc(C3NC(=O)c4c(sc5c4CCN(C)C5)N3)cc2OC)cc1 (stereo unspecified) | 50% | . | . | 18µM* | 6% | .
COc1ccc(C)cc1NC(=O)c1cc2ccccc2cc1OCC(N)=O | -72% | . | . | . | . | .
Nc1c(C(=O)N2CCOCC2)sc2nc(N3CCOCC3)c3c(c12)CCCC3 | 40µM* | -7% | -13% | 4% | 5% | -1%
CC(=O)OC[C@H]1O[C@@H](Sc2cccc3cccnc23)[C@H](OC(C)=O)[C@@H](OC(C)=O)[C@@H]1OC(C)=O | 5% | -1% | -16% | 14µM* | 1% | 0%
CCNC(=O)[C@@H]1CCCN1[C@@H](C(=O)NC)c1ccccc1F | -9%[176 µM] | . | . | . | . | .
O=S(=O)(c1ccccc1)N1CCCC(c2nc(CCOCC3CCCC3)no2)C1 (stereo unspecified) | 20% | . | . | . | . | .
O=c1c2cc(Br)cc(Br)c2oc2nc3n(c(=O)c12)CCCS3 | . | . | . | . | -4% | .
COc1ccccc1-c1coc2c(CN3CCN(CCO)CC3)c(O)ccc2c1=O | -2% | -5% | 0% | 45% | . | -1%
O=C(NC1CC1)c1cccn2nccc12 | 75%[176 µM] | . | . | . | . | .
CCN1CCN(c2ccc(S(=O)(=O)N3CCOCC3)cc2NC(=O)c2ccc(OCC(C)C)cc2)CC1 | 83% | -4% | 1% | 2% | . | -1%
O=C(COC(=O)Cc1ccc(Cl)cc1)NCc1ccco1 | ? | -1% | -2% | -2% | 11µM* | -3%
Cc1cc(C)n2nc(CC(=O)Nc3nc(-c4c(F)cccc4F)cs3)nc2n1 | -28% | . | . | . | . | .
Cc1ccc(-n2c(C)cc(/C=N/NC(=O)c3ccncc3)c2C)cc1 | ? | -12% | 1% | 0% | 8% | 0%
C=CCOc1ccc(C(=O)Nc2cc(C)ccc2C)cc1 | -25% | . | . | . | . | .
S=C(Nc1ccc(Oc2ccc(NC(=S)NC3CCCCC3)cc2)cc1)NC1CCCCC1 | 11µM* | -4% | 3% | 0% | -5% | -1%
CCN1CCN(CC(=O)Nc2ccc(OC(F)(F)F)cc2)CC1 | 0.5µM* | 1% | -5% | -2% | . | -1%
Cc1ccc(Cc2c(-c3ccco3)nc3c4ccccc4ccn23)cc1 | 5µM* | . | . | 6% | . | .
CCn1cc(CN2CCC(n3nccc3NC(=O)c3ccc4c(c3)OCO4)CC2)c(C)n1 | i | -1% | -18% | -1% | 1.8µM* | 1%
N#Cc1ccc2c(c1)nc1ccccn12 | -7% | -1% | 7% | . | 1% | ?
CCn1c(=NC(=O)c2ccc(S(=O)(=O)N3CCOCC3)cc2)sc2cccc(OC)c21 | 0% | 0% | -2% | 32µM* | 5% | ?
O=C(O)c1cccc(S(=O)(=O)NNc2ccccc2C(F)(F)F)c1 | 16µM* | -7% | -3% | . | . | 1%
O=C(Cn1c(-c2cccs2)cc2ccccc21)N1CCN(c2ccc(F)cc2)CC1 | -19% | . | . | 35µM* | 1% | .
CCOC(=O)C1CCN(c2c(C(=O)c3ccc(OCC)cc3)cnc3ccc(OC)cc23)CC1 | ? | . | . | -8% | 4% | .
O=C(COC(=O)/C=C/c1ccc(F)cc1)Nc1cccc(S(=O)(=O)N2CCCC2)c1 | -3% | -2% | 26% | 1% | 1% | 0%
COc1ccc(-c2cc(C(=O)NCCc3ccccc3)c3c(-c4ccc(Cl)cc4)[nH]nc3n2)cc1 | -32% | . | . | 4% | 3% | .

Source: PubChem BioAssay (National Center for Advancing Translational Sciences (NCATS))
